# What was measured:
# Test in all cases: area under confluence curve of compound monotherapy; compare to DMSO control AUC of the same experiment (AUC (confluence x time, arbitrary))
# H1975 = system: H1975
# In short: (§1)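 EGFR-mutant adenocarcinoma lines (RPMI 1640, 10% FBS, 37 °C, 5% CO2) were seeded at 20,000–30,000 cells/well in 48-well plates and next day given test compound alone at one dose (highest with <50% parental inhibition, or 1 uM), refreshed after PBS washes every 3–4 days, then drug-free from DTP stage (10–21 days). IncuCyte confluence was tracked until EGFR-inhibitor-only wells regrew. Area under the confluence curve came from Prism (median of triplicates where run), beside same-experiment vehicle AUC.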
# HCC2279 = system: HCC2279
# In short: as §1
# HCC2935 = system: HCC2935
# In short: as §1
# HCC4006 = system: HCC4006
# In short: as §1
# HCC827 = system: HCC827
# In short: as §1
# II-18 = system: II-18
# In short: as §1
# [1] = 100 nM, DMSO control AUC in same experiment: 11459
# [2] = 100 nM, DMSO control AUC in same experiment: 13556
# [3] = 1000 nM, DMSO control AUC in same experiment: 20657
compound,measurement,setting,value
CCN1CCN(Cc2ccc(Nc3ncc(F)c(-c4cc(F)c5nc(C)n(C(C)C)c5c4)n3)nc2)CC1 [Abemaciclib],area under confluence curve,"H1975; 100 nM, DMSO control AUC in same experiment: 14522",13800
same,area under confluence curve,"HCC2279; 100 nM, DMSO control AUC in same experiment: 27284",22900
same,area under confluence curve,HCC2935; [1],8290
same,area under confluence curve,"HCC4006; 100 nM, DMSO control AUC in same experiment: 10921",9680
same,area under confluence curve,"HCC827; 100 nM, DMSO control AUC in same experiment: 48895",48500
same,area under confluence curve,II-18; [2],14000
Cn1cc(CNCC2CCN(c3ncc(C(=O)NO)cn3)CC2)c2ccccc21 [Quisinostat],area under confluence curve,"H1975; 10 nM, DMSO control AUC in same experiment: 20657",8960
same,area under confluence curve,"HCC2279; 10 nM, DMSO control AUC in same experiment: 29252",18800
same,area under confluence curve,"HCC2935; 10 nM, DMSO control AUC in same experiment: 13875",8250
same,area under confluence curve,"HCC4006; 10 nM, DMSO control AUC in same experiment: 16638",11600
same,area under confluence curve,"HCC827; 10 nM, DMSO control AUC in same experiment: 27404",25100
same,area under confluence curve,"II-18; 10 nM, DMSO control AUC in same experiment: 7080",3280
COC(=O)c1ccc([C@H]2c3[nH]c4ccccc4c3C[C@H](C(=O)OC)N2C(=O)CCl)cc1,area under confluence curve,"H1975; 100 nM, DMSO control AUC in same experiment: 26010",25200
same,area under confluence curve,"HCC2279; 100 nM, DMSO control AUC in same experiment: 9426",9000
same,area under confluence curve,HCC2935; [1],11700
same,area under confluence curve,"HCC4006; 100 nM, DMSO control AUC in same experiment: 16638",16200
same,area under confluence curve,"HCC827; 100 nM, DMSO control AUC in same experiment: 35394",29100
same,area under confluence curve,II-18; [2],7620
Cn1cnc2c(F)c(Nc3ccc(Br)cc3Cl)c(C(=O)NOCCO)cc21 [Selumetinib],area under confluence curve,"H1975; 300 nM, DMSO control AUC in same experiment: 14522",17100
same,area under confluence curve,"HCC2279; 300 nM, DMSO control AUC in same experiment: 40085",37400
same,area under confluence curve,"HCC2935; 300 nM, DMSO control AUC in same experiment: 15413",17800
same,area under confluence curve,"HCC4006; 300 nM, DMSO control AUC in same experiment: 10921",11800
same,area under confluence curve,"HCC827; 300 nM, DMSO control AUC in same experiment: 48895",45800
same,area under confluence curve,"II-18; 300 nM, DMSO control AUC in same experiment: 18482",15300
Cc1cc(N2C[C@@H](C)N[C@@H](C)C2)ncc1-c1ccc(-c2nc3c(ccn3C)c(=O)[nH]2)cc1,area under confluence curve,H1975; [3],19600
same,area under confluence curve,"HCC2279; 1000 nM, DMSO control AUC in same experiment: 40085",40800
same,area under confluence curve,"HCC2935; 1000 nM, DMSO control AUC in same experiment: 15413",14600
same,area under confluence curve,"HCC4006; 1000 nM, DMSO control AUC in same experiment: 10921",10500
same,area under confluence curve,"HCC827; 1000 nM, DMSO control AUC in same experiment: 48895",48800
same,area under confluence curve,"II-18; 1000 nM, DMSO control AUC in same experiment: 7080",6490
COc1nn(C)cc1Nc1nccc(-c2c[nH]c3c(NC(=O)[C@@H](C)N4CCN(C)CC4)cccc23)n1,area under confluence curve,"H1975; 1000 nM, DMSO control AUC in same experiment: 15857",17600
same,area under confluence curve,"HCC2279; 1000 nM, DMSO control AUC in same experiment: 14404",15500
same,area under confluence curve,"HCC2935; 1000 nM, DMSO control AUC in same experiment: 19215",20800
same,area under confluence curve,"HCC4006; 1000 nM, DMSO control AUC in same experiment: 18415",18600
same,area under confluence curve,"HCC827; 1000 nM, DMSO control AUC in same experiment: 21320",19500
same,area under confluence curve,"II-18; 1000 nM, DMSO control AUC in same experiment: 11834",5850
C[C@@H](Nc1cc(F)cc(F)c1)c1cc(C(=O)N(C)C)cc2c(=O)cc(N3CCOCC3)oc12,area under confluence curve,H1975; [3],18600
same,area under confluence curve,"HCC2279; 1000 nM, DMSO control AUC in same experiment: 29252",24500
same,area under confluence curve,"HCC2935; 1000 nM, DMSO control AUC in same experiment: 13875",10800
same,area under confluence curve,"HCC4006; 1000 nM, DMSO control AUC in same experiment: 16638",13600
same,area under confluence curve,"HCC827; 1000 nM, DMSO control AUC in same experiment: 27404",24900
same,area under confluence curve,"II-18; 1000 nM, DMSO control AUC in same experiment: 18482",11000
